MCF10A rereplic – A quantitative high throughput screen for small molecules that induce DNA re-replication in MCF 10a normal breast cells; MCF 10A DNA re-replication, Hoechst nuclear intensity, 48 h; Potency, µM (titrated, usually from 46.1 µM), usual class: activators; hit rate 2.9% among 350,000; AID 624296, 2012; note: nearly all actives have a fitted effect of over 50% in size
ELG1 repair inh – qHTS screen for small molecules that inhibit ELG1-dependent DNA repair in human embryonic kidney (HEK293T) cells expressing luciferase-tagged ELG1. HEK293T ELG1-luciferase reporter, luminescence, 16 h; DNA damage induced by 5-fluorouridine. Potency, µM (doses to about 46.1 µM), hits mostly inhibitors. hit rate 2.3% among 330,000. AID 504467, 2011; note: nearly all actives have a fitted effect of over 55% in size
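HEK293T cells expressing luciferase-tagged ELG1 (2,000/well) received 5-Fluorouridine plus compound or DMSO for 16 hr at 37 °C. Luciferase was read by ONE-Glo luminescence after 30 min at room temperature.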
KB-3-1 cytotox – qHTS assay for MDR1-selective chemotherapeutics: Primary screen using the parental adenocarcinoma cell KB-3-1. KB-3-1 viability, CellTiter-Glo ATP luminescence, 72 h. Potency, µM (top dose mostly 46.1 µM), hits mostly cytotoxic. hit rate 1.4% among 400,000. AID 1347075, 2019; note: nearly all actives have a fitted effect of over 60% in size
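72 h, 37 °C compound treatment of KB-3-1 parental cells; CellTiter-Glo added, 10 min, luminescence read. Data corrected against DMSO-only plates and normalized before curve fitting.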
SW480 rerep – A quantitative high throughput screen for small molecules that induce DNA re-replication in SW480 colon adenocarcinoma cells; hit rate 1.8% among 340,000; SW480 DNA re-replication, Hoechst DNA content imaging, 48 h; Potency, µM (top dose mostly 46.1 µM), actives largely listed as activators; AID 624297, 2012; note: nearly all actives have a fitted effect of over 55% in size
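Cells (250 per well) received 23 nL compound or DMSO by pin tool and were kept 48 hr at 37 C, 5% CO2. Nuclei were then stained with Hoechst for 40 min and scanned for DNA content.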
KB-V1 cytotox – qHTS assay for MDR1-selective chemotherapeutics: Primary screen using the drug-selected MDR subline cells KB-V1; KB-V1 MDR cells viability, CellTiter-Glo, 72 h; Potency, µM (doses to about 46.1 µM), usual class: cytotoxic; hit rate 3.4% among 400,000; AID 1347076, 2019; note: nearly all actives have a fitted effect of over 60% in size
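KB-V1, DMEM (no phenol red) + 10% FBS; cpd pin-transferred, titration series; 72 h, 37 degrees C; CellTiter-Glo, luminescence. Data normalized, curve-fit.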
Hits are given with their value; n = inactive; u = inconclusive; x = no result shown; [ ] = dose if it differs, or a comment. Most compounds without a hit are left out; they make up all but 8.2% or so of the library. Calls come from the whole dose curve; as a rule, active = well fitted curve in the direction sought with a large enough effect; inconclusive = small, poorly fitted or top-dose-only effect, or another doubt; inactive = no such curve, though single readings can be large; an effect the other way counts as inactive or inconclusive.

SMILES | MCF10A rereplic | ELG1 repair inh | KB-3-1 cytotox | SW480 rerep | KB-V1 cytotox
COc1cccc(/C=N/NC(=O)c2cc3cc([N+](=O)[O-])ccc3s2)c1O | u | u | u | 1.84µM | u
c1cncc(CNc2ncnc3ccc(-c4ccc5c(c4)OCO5)cc23)c1 | n | n | n | n | n
O=S(NCc1ccccc1)C12CC3CC(CC(C3)C1)C2 (centres undefined) | n | n | n | n | n
CC(C)CC(NC(=O)c1ccc(Cl)cc1)C(=O)OCC(=O)c1ccc2c(c1)NC(=O)CO2 (centres undefined) | u | u | 7.3µM | u | n
CC(C)c1ccc(Nc2nc(Cl)nc(NCc3ccco3)n2)cc1 | 23µM | n | u | 5.8µM | n
CCOc1cc(/C=N/NC(=O)c2ccc(CN3CCOCC3)cc2)ccc1OCc1ccccc1 | n | 18µM | u | n | 2.3µM
CCCCCOc1ccc(C(=O)NCC2(c3ccccc3)CCOCC2)cc1 | n | n | n | n | 23µM
CCN(CC)C(=O)C1=C(C)N(CCCN2CCCC2=O)C(=O)C(CC(=O)NCCN2CCOCC2)C1 (centres undefined) | x | x | n | x | n
Clc1ccc(COn2c(-c3ccc(Cl)cc3)nc3ccccc32)cc1 | 16µM | n | n | u | 18µM
Cc1cc(NC(=O)COC(=O)c2ccc(OC(F)(F)F)cc2)no1 | n | n | n | n | n
Nc1nc(Nc2ccccc2)nc(NCc2ccccc2)c1[N+](=O)[O-] | n | 21µM | u | n | u
Cc1ccc(-c2nn(-c3ccccc3)cc2C(=O)N2CCN(c3ccccn3)CC2)cc1 | n[9.22 µM] | u | u | u | u
O=[N+]([O-])c1cccc(/C=N/Nc2nc(N3CCOCC3)nc(N3CCOCC3)n2)c1 | n | u | n | n | n
COCn1c(-c2cccc(Br)c2)nc2ccccc21 | n | u | n | n | 18µM
COc1ccc(COC(=O)c2cccc(S(=O)(=O)N3CCN(C(C)=O)CC3)c2)cc1 | n | n | n | n | n
COc1cc(C2Nc3ccccc3-c3nnc(SCc4ccc(C)cc4)nc3O2)cc(OC)c1O (centres undefined) | x | x | n | x | n
COC(=O)c1cc(OC)c(OC)cc1NC(=O)c1c(-c2ccccc2Cl)noc1C | n | n | u | u | 3.3µM
CC(C)(C)C(=O)N(Cc1ccc(Cl)cc1)c1cnccn1 | n | u | n | n | n
Cc1ccc(NC2=CC(=O)CC(C)(C)C2)cc1C | n | n | n | n | 16.4µM
CCOC(=O)N1CCN(c2ncc3c(n2)CC(c2ccccc2O)CC3=O)CC1 (centres undefined) | x | x | u | x | 18.4µM
CC1CCN(c2nc3ccc(C(=O)NCCCN4CCCCC4C)cc3s2)CC1 (centres undefined) | n | u | n | 21µM | n
CCCn1c(C)cc(C(=O)COc2ccc(C)nc2[N+](=O)[O-])c1C | u | u | n | u | 16µM
Cc1cc(Cl)c2oc(C(=O)N(CCO)Cc3ccccc3)c(C)c2c1 | n | n | n | u | n
CCCCn1c(N)c(-c2nc3ccccc3s2)c2c([N+](=O)[O-])nn(C)c(=O)c21 | n | 1.03µM | n | n | n
COc1ccc(CNCC(O)(c2ccccc2)c2ccc(Cl)cc2)cc1 (centres undefined) | n | n | u | u | 13µM
SMILES | MCF10A rereplic | ELG1 repair inh | KB-3-1 cytotox | SW480 rerep | KB-V1 cytotox
CCOC(=O)CSc1nnc2n(Cc3ccccc3)c(=O)c3c4c(sc3n12)CCC4 | n | n | n | n | n
Cc1cc(C)c2sc(N(CCCN(C)C)C(=O)c3ccc(S(=O)(=O)N4CCc5ccccc5C4)cc3)nc2c1 | x | 13µM | x | x | x
c1ccc(CCNc2ncnc3c2cnn3-c2ccccc2)cc1 | u | u | n | 18.4µM | n
CN(C)S(=O)(=O)c1ccc2c(c1)nc(CCC(=O)NCC(=O)Nc1ccc(F)c(F)c1F)n2C | x | x | n | x | n
Cn1c(-c2ccccc2)c(C#Cc2ccc(N)cc2)c2ccccc21 | 12µM | n | n | 9.2µM | n
O=C(NCc1nnnn1-c1ccc(Cl)cc1)C(=O)c1c[nH]c2ccccc12 | x | x | n | x | n
CCCn1c(SCC(=O)Nc2nnc(-c3ccccc3)s2)nnc1-c1ccccn1 | 18µM | n | n | n | n
CCn1c(=O)n(CC)c2cc(S(N)(=O)=O)c(C)cc21 | n | n | n | n | n
COC(=O)c1cc2c(=O)n3ccccc3nc2n(Cc2cccnc2)c1=N | u | x | n | u | n
O=C(CSc1nnc(-c2ccc(Br)cc2)o1)N1CCN(C(=O)c2ccco2)CC1 | n | 23µM | n | n | u
Cc1ccc(C)c2[nH]c(=O)c(CN(Cc3ccco3)C(=S)NCC3CCCO3)cc12 (centres undefined) | n | 23µM | n | n | u
N#Cc1cccc(OCCCN2CCC(C(O)(c3ccccc3)c3ccccc3)CC2)c1 | x | x | u | x | 23µM
Cc1nc(NC(=O)c2ccccc2)sc1-c1csc(NCc2ccccc2)n1 | n | 21µM | n | n | n
O=C(c1cccc(F)c1)N1CCN(c2cccc(Cl)c2)CC1 | u | u | 20.6µM | u | 11.6µM
COc1cc(OC)cc(C(=O)NCc2ccc3[nH]c(C)cc3c2)c1 | 0.65µM | n | n | n | n
CC(C)N1CCOC1c1ccccc1 (centres undefined) | n | x | n | u | n
CN(Cc1ccccc1)C(=O)COC(=O)CCC(=O)c1ccc(Cl)cc1 | n | n | x | n | x
COc1ccc(/C=N/NC(=O)c2cccc3ccccc23)c(OC)c1OC | 14.6µM | x | u | n | u
COc1ccc(Br)cc1CN(C)CC(O)COc1ccc(Br)cc1 (centres undefined) | u | n | n | u | n
CC1=C(C(=O)OC2CCCC2)C(c2c(Cl)cccc2Cl)CC(=O)N1 (centres undefined) | x | x | n | x | u
Cc1ccc(OCC(=O)N(Cc2ccccc2)C(C)(C)C)c([N+](=O)[O-])n1 | n | n | n | n | 23µM
COc1cccc(C(=O)Nc2cc(S(=O)(=O)N3CCOCC3)ccc2N2CCOCC2)c1 | n | x | n | n | n
COc1ccc(C(=O)N2CCc3cc(OC)c(OC)cc3C2c2ccc(OC)c(OC)c2)cc1 (centres undefined) | u | n | u | u | n
O=c1[nH]c(N/N=C\c2ccc3c(c2)OCO3)nc2ccccc12 | n | u | u | n | n
COc1cc(C2C3=C(COC3=O)OC(C)(C)Oc3cc4c(cc32)OCO4)cc(OC)c1OC (centres undefined) | 1.16µM | x | 0.731µM | 1.16µM | 3.66µM
Cc1ccc2nc(CO)[nH]c2c1 | x | x | u | x | n

Source: PubChem BioAssay
